GPR151 activ: activates the human receptor GPR151; activation, % at 11.2 µM; actives 1% (n = 650,000); Q8TDV0; PathHunter beta-arrestin GPR151 cells, luminescence; in the data active = activation above about 4.9%;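 also: 0% = median of compound wells and 100% = cells with positive control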
TEAD-YAP block: TEAD-YAP interaction inhibition; HEK-TIYL cells, TEAD-Gal4/YAP UAS-luciferase luminescence; inhibition, % at 9.12 µM; actives 1.4% (n = 640,000); AID 1259422; in the data active = inhibition above about 32%;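 also: 0% = median of test compound wells and 100% = reference inhibitor wells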
MITF inh: inhibitors of human MITF; AlphaScreen MITF homodimerization, bead proximity signal; inhibition, % at 2.6 µM; AID 1259374; O75030; actives 0.91% (n = 650,000); in the data active = inhibition above about 50%;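 also: 0% = vehicle wells with protein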
FBW7 activator: activators of human E3 ligase FBW7. normalized activity (activation), % at 26.1 µM. AID 1259310. AlphaScreen FBW7–phospho-cyclin E peptide binding, activator screen. actives 0.13% (n = 650,000); in the data active = normalized activity above about 1.9%;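 also: purified mutant Fbw7 with reduced substrate affinity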
GPR151 confirm: confirmation of human GPR151 activators; shares compounds with GPR151 activ; GPR151 PathHunter beta-arrestin cells, luminescence, 90 min; % of EA-reagent control over plate median; activation, % at 11.2 µM; 6,700 tested, under 10 active; AID 1508609;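 active = mean percent activation across replicates above the confirmation screen cutoff of 4.91%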
GPR119 counter: GPR119 activation, counter-screen for GPR151 activators; AID 1508611; actives 0.3% (n = 6,700); shares compounds with GPR151 activ; activation, % at 11.2 µM; GPR119 PathHunter beta-arrestin cells, luminescence, 90 min; 0 = compound-well median, 100 = enzyme-acceptor control;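 active = mean percent activation in the counterscreen above 29.09%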;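 also: counterscreen on off-target GPR119 to flag nonselective hits from the GPR151 activator screen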
Target sequence (Q8TDV5 whole entry, looked up): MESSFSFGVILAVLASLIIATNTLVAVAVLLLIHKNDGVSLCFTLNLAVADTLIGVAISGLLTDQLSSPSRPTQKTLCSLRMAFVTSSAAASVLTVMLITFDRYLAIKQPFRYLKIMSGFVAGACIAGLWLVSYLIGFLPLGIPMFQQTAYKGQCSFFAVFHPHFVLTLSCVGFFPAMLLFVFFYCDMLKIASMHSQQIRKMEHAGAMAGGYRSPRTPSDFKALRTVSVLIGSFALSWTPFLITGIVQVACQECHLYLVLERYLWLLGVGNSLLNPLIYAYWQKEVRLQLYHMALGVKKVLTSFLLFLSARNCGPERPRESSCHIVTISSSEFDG
* marks the source's active call; other numbers are inactive results; · = no result given; ! = repeats disagree. Rows were chosen to be rich in hits. Some 3.5% of all compounds tested hit in one or more screens of this group.

SMILES	GPR151 activ	TEAD-YAP block	MITF inh	FBW7 activator	GPR151 confirm	GPR119 counter
COc1ccccc1N1C(=O)c2cc(Cl)c(Cl)cc2C1=O	0	4	-6	0	·	·
Cc1ccc(COc2ccc(C=C3C(=O)N(C)C(=O)N(C)C3=O)cc2)cc1	-2	-39	4	0	·	·
CCCC(=O)c1ccc(N2CCN(C(=O)c3ccc(F)c(F)c3)CC2)c(F)c1	1	4	6	0	·	·
Cc1cc(C)n(C(=O)CSc2ccc(Cl)cc2)n1	7.8*	8	15	1	-1	-15
CNc1nc(Nc2ccc(C)c(C)c2)c2nccnc2n1	-2	6	0	1	·	·
COc1cc(-c2cc(=O)c3cc(O)ccc3o2)cc(OC)c1OC	-1	-4	0	0	·	·
CCOc1ccc(C(C)NC(=O)c2ccc(OC)cc2)cc1 (stereo not given)	6.2*	5	14	0	1	10
COc1cccc(-c2nc3n(n2)C(c2cccnc2)C2=C(CCCC2=O)N3)c1 (stereo not given)	-1	-8	-5	0	·	·
C=CCn1cnc2c(nnn2-c2ccc(OC)c(OC)c2)c1=O	7.9*	4	-15	0	1	8
O=C(NCCN1CCCC1)C1(S(=O)(=O)c2ccc(Cl)cc2)CC1	1	5	0	0	·	·
O=c1c2ccccc2c2ccccc2c(=O)n1-c1ccc(OC(F)(F)F)cc1	5.1*	6	10	0	-1	-10
C=CCNC(=O)CCC1(Cc2ccc(OC)cc2F)CCC(=O)N1 (stereo not given)	1	0	-9	0	·	·
CN(Cc1ccccc1)c1ccnc2c(-c3ccc(O)cc3)cnn12	5.0*	73*	-7	0	0	0
Cc1cccc(N(CC(=O)N2CCN(c3ccccc3)CC2)S(=O)(=O)c2ccccc2)c1	5.8*	8	11	0	1	-3
CCOCCCNc1c(-c2ccccc2)nc2cnccn12	5.6*	6	9	0	0	5
COc1cccc(CC2(CO)CCN(C(=O)CSc3ccncc3)CC2)c1	1	4	1	0	·	·
Cc1ccc(SCC(=O)Nc2cccc3ncccc23)cc1	6.0*	4	11	0	1	-9
Cc1sc2ncnc(NCCc3ccccc3)c2c1C	5.4*	9	8	0	1	19
CCOc1ccc2nc(N3CCN(C(=O)C(C)C)CC3)sc2c1	1	-11	13	0	·	·
c1ccc(N2CCCCC2)c(Nc2nc3ccccc3n3nnnc23)c1	6.0*	8	-3	0	0	-1
COc1ccc(OC)c(NC(=S)NC2CC2)c1	-1	-4	6	0	·	·
Brc1cccc(CN2CCN(Cc3ccccn3)CC2)c1	-1	-3	45	0	·	·
COC(=O)c1ccccc1NC(=O)CN(c1ccc(OC)cc1OC)S(C)(=O)=O	9.5*	12	-1	0	-1	0
CC(=O)c1cccc(-c2nc(N)c3ncn(Cc4ccc(C(F)(F)F)cc4)c3n2)c1	0	-35	5	0	·	·
O=C(Nc1nnc(S(=O)(=O)N2CCc3ccccc32)s1)c1cccs1	5.2*	-2	-13	0	1	3
SMILES	GPR151 activ	TEAD-YAP block	MITF inh	FBW7 activator	GPR151 confirm	GPR119 counter
Oc1ccc(CCNc2nc(Nc3ccncc3)nc3c2ncn3C2CCCCC2)cc1	-1	23	5	0	·	·
COc1ccc(N(C(=O)Cc2cccs2)C(C(=O)NC2CCCC2)c2ccncc2)cc1 (stereo not given)	1	-28	-1	0	·	·
O=C(CCS(=O)(=O)c1ccc(Cl)cc1)NCc1ccccc1Cl	2	4	2	0	·	·
C=CCN1C(=O)S/C(=C\c2ccc(F)cc2)C1=O	1	-61	11	0	·	·
CC(C)CN(CC(C)C)S(=O)(=O)c1ccccc1[N+](=O)[O-]	1	-5	-4	0	·	·
CC(=O)Nc1ccc(OCCn2c(C)c(C=C3C(=O)NC(=O)NC3=O)c3ccccc32)cc1	6.4*	-8	6	0	-1	-5
NC(=O)c1ccsc1NC(=O)CSc1ccc(Cl)cc1	9.5*	-33	-1	0	-1	7
O=C1CCCN1CCn1cnc2c(Nc3ccc(N4CCOCC4)cc3)nc(N3CCC(N4CCOCC4)CC3)nc21	-1	-4	10	0	·	·
O=C(O)c1cccc(COc2cccc(Cl)c2)c1	-13	-37	10	0	·	·

Compound activity from PubChem BioAssay.
